From the antibiotic and cytotoxicity screens of Wong et al. (2023)
The whole screen tested about 39,000 compounds, of which about 3,300 (8.5%) were called active. The entries come from a sample that favours actives as a whole.

tested on: HepG2; experiment: cytotoxicity call (relative viability < 0.9); settings: 10 µM

Row | Compound | cytotoxicity call
1 | COc1ccc([Si](C)(C)[C@@H]2[C@@H](CCO)O[C@]3(C(=O)N(Cc4ccccc4)c4ccc(N(C=O)c5ccccc5)cc43)[C@H]2C)cc1 | active
2 | CCOC(=O)c1cc2c(c(-c3ccccc3)n1)[C@@H](CCO[Si](C)(C)C(C)(C)C)N([S@](=O)C(C)(C)C)C2 | inactive
3 | C[C@@H]1CCCCO[C@H](CN(C)Cc2ccc(C(=O)Nc3ccccc3N)cc2)[C@@H](C)CN([C@H](C)CO)C(=O)c2cc(N(C)C)ccc2O1 | inactive
4 | O=C(C[C@H]1C[C@H]2c3cc(NS(=O)(=O)c4ccc(F)cc4)ccc3O[C@H]2[C@H](CO)O1)NCc1cccc(F)c1 | inactive
5 | COCC#Cc1ccc([C@@H]2[C@H](CO)N3C(=O)CN(C(=O)c4ccncc4)C[C@@H]23)cc1 | inactive
6 | COc1cccc(C(=O)Nc2ccc3c(c2)C(=O)N(C)[C@@H]2CC[C@H](CC(=O)NCCCN4CCOCC4)O[C@@H]2CO3)c1 | inactive
7 | C[C@@H]1CN([C@@H](C)CO)C(=O)c2cc(NC(=O)Cc3cn(C)c4ccccc34)ccc2O[C@@H]1CN(C)S(C)(=O)=O | inactive
8 | COCC(=O)Nc1ccc2c(c1)OC[C@H](C)N(Cc1cccc(F)c1)C[C@@H](C)[C@@H](OC)CN(C)C2=O | inactive
9 | C[C@@H]1CCCCO[C@@H](CN(C)Cc2ccc3c(c2)OCO3)[C@@H](C)CN([C@@H](C)CO)C(=O)c2cc(NC(=O)Nc3ccc4c(c3)OCO4)ccc2O1 | active
10 | C[C@@H]1CN([C@H](C)CO)C(=O)Cc2cc(NS(=O)(=O)c3ccc(Cl)cc3)ccc2O[C@@H]1CN(C)C | inactive
11 | C[C@H](CO)N1C[C@H](C)[C@H](CN(C)C(=O)Nc2ccc3c(c2)OCO3)Oc2c(NC(=O)c3ccncc3)cccc2C1=O | inactive
12 | CN(C)C1CCN(C(=O)c2cnc(-c3noc4cc(-c5ccccc5C(F)(F)F)ccc34)s2)CC1 | active
13 | CC[C@@H](C)C(=O)O[C@H]1[C@@H]2CC3=C4CC(=O)O[C@@H](c5ccoc5)[C@]4(C)CC[C@@H]3[C@@](C)(C2=O)[C@@H](CC(=O)OC)C1(C)C | inactive
14 | O=C1CC[C@@H](C(=O)N2CSC[C@H]2C(=O)O)N1 | inactive
15 | CC(=O)NCC(=O)N1CCC2(CC1)C(=O)N(CC1CC1)CCN2C | inactive
16 | COc1cc(C=CC(=O)O)cc(OC)c1OC | inactive
17 | C[C@@H]1CN([C@H](C)CO)C(=O)c2cc(NC(=O)Cc3ccccc3)ccc2O[C@@H]1CN(C)Cc1ccc(Oc2ccccc2)cc1 | inactive
18 | Cc1ccc(S(=O)(=O)Nc2ccc3c(c2)C(=O)N([C@@H](C)CO)C[C@H](C)[C@H](CN(C)C(=O)CCC(F)(F)F)OCCCC[C@H](C)O3)cc1 | inactive
19 | C/C=C(\C(C)=N\O)c1ccccc1 | inactive
20 | O=C(C[C@H]1C[C@H]2c3cc(NC(=O)NC4CCCC4)ccc3O[C@H]2[C@H](CO)O1)NCc1ccc2c(c1)OCO2 | inactive
21 | CC(=O)n1nc(-c2cccnc2)nc1N | inactive
22 | C[C@@H]1CN([C@@H](C)CO)C(=O)c2c(c3ccccc3n2C)-c2ccccc2CO[C@@H]1CN(C)S(=O)(=O)c1ccc(Cl)cc1 | inactive

Row | Compound | cytotoxicity call
23 | CN1CCN(Cc2ccc(NC(=O)Nc3ccc(Oc4cc(NC(=O)C5CC5)ncn4)cc3)cc2C(F)(F)F)CC1 | active
24 | C[C@@H]1CN([C@@H](C)CO)C(=O)Cc2cc(NC(=O)Nc3ccccc3)ccc2O[C@H]1CN(C)C(=O)Nc1cccc2ccccc12 | inactive
25 | C[C@@H]1CN([C@H](C)CO)C(=O)c2cc(NC(=O)Nc3ccc(F)cc3)ccc2O[C@@H](C)CCCCO[C@@H]1CN(C)Cc1ccc2c(c1)OCO2 | inactive
26 | CC(=O)N(C)C[C@@H]1Oc2cc(C#CCN(C)C)ccc2S(=O)(=O)N([C@H](C)CO)C[C@H]1C | inactive
27 | C[C@H]1CN([C@@H](C)CO)C(=O)Cc2cc(NC(=O)Nc3ccc(C(F)(F)F)cc3)ccc2O[C@H]1CN(C)Cc1ccc(Oc2ccccc2)cc1 | active
28 | C[C@@H]1CCCCO[C@@H](CN(C)Cc2ccc(C(=O)Nc3ccccc3N)cc2)[C@@H](C)CN([C@H](C)CO)C(=O)c2cc(NS(=O)(=O)c3cccs3)ccc2O1 | active
29 | C[C@H]1CN([C@@H](C)CO)C(=O)c2cc(NC(=O)Cn3cnnn3)ccc2O[C@@H]1CN(C)S(=O)(=O)c1ccc(Cl)cc1 | inactive
30 | C=CC[C@H](CC(=O)N(CCO)Cc1ccccc1)C(=O)N[C@H](COC(=O)[C@H](CC=C)CC(=O)OC(C)(C)C)Cc1c[nH]c2ccccc12 | inactive
31 | O.O=C([O-])CC(O)(CC(=O)[O-])C(=O)[O-].[Li+].[Li+].[Li+] | inactive
32 | N[C@@H](Cc1cc(I)c(Oc2ccc(O)c(I)c2)c(I)c1)C(=O)O | inactive
33 | C=CCOC(=O)[C@@H]1[C@H]2C(=O)O[C@H](c3ccccc3)[C@H](c3ccccc3)N2[C@H](c2ccc(OCCOC(=O)[C@@H]3C[C@@H]4C(=O)N[C@@H](CCCCNC(C)=O)C(=O)N4[C@@H]3c3ccc(O)cc3)cc2)[C@@]12C(=O)Nc1ccccc12 | inactive
34 | COc1cc(C(=O)NS(=O)(=O)c2ccccc2C)ccc1Cc1cn(C)c2ccc(NC(=O)OC3CCCC3)cc12 | inactive
35 | COc1ccc2c3c(n(c2c1)C)[C@H](CO)N(C[C@]13CCN(CC1)C(=O)c1ccccc1F)C(=O)Nc1ccc(cc1)F | inactive
36 | C[C@H]1CN([C@@H](C)CO)C(=O)Cc2cc(NC(=O)Nc3ccc(F)cc3)ccc2O[C@@H]1CN(C)Cc1ccc(Oc2ccccc2)cc1 | active
37 | COc1cccc(OC)c1OCCNCCO | inactive
38 | C[C@@H]1ON(c2ccc(C(=O)OC(C)(C)C)cc2)[C@H](c2ccc(O)cc2)[C@H]1C(=O)N1C(=O)OC[C@H]1Cc1ccccc1 | inactive
39 | COc1ccc(S(=O)(=O)Nc2ccc3c(c2)C(=O)N([C@H](C)CO)C[C@@H](C)[C@H](CN(C)C(=O)C2CCCCC2)OCCCC[C@H](C)O3)cc1 | inactive
40 | CCNc1ncnc2c1nnn2C | inactive
41 | O=C(O)[C@@H]1CCCCN1 | inactive
42 | Cc1noc(C)c1NC(=O)N(C)C[C@H]1Oc2ccc(NC(=O)Cn3cnnn3)cc2C(=O)N([C@H](C)CO)C[C@@H]1C | inactive
43 | C[C@@H]1CN([C@@H](C)CO)C(=O)Cc2cc(NC(=O)Nc3ccc(C(F)(F)F)cc3)ccc2O[C@@H]1CN(C)Cc1ccc(Oc2ccccc2)cc1 | active
44 | C[C@H](CO)N1C[C@H](C)[C@H](CN(C)Cc2ccc(Oc3ccccc3)cc2)Oc2ccc(NC(=O)Cn3cnnn3)cc2CC1=O | inactive

Row | Compound | cytotoxicity call
45 | O=C(c1ccc(Cl)cc1)c1coc2c1cc(O)c1ccccc12 | active
46 | C[C@H](CO)N1C[C@H](C)[C@@H](CN(C)Cc2ccncc2)Oc2ccc(NC(=O)Nc3cccc4ccccc34)cc2CC1=O | active
47 | COc1ccc(NC(=O)N(C)C[C@H]2Oc3ccc(NS(=O)(=O)c4cn(C)cn4)cc3CC(=O)N([C@H](C)CO)C[C@@H]2C)cc1 | inactive
48 | C[C@@H]1CCCCO[C@H](CN(C)CC2CC2)[C@H](C)CN([C@@H](C)CO)C(=O)c2cc(NC(=O)Nc3ccc(C(F)(F)F)cc3)ccc2O1 | active
49 | C[C@H](CO)N1C[C@H](C)[C@H](CN(C)C(=O)CCC(F)(F)F)OCCCC[C@H](C)Oc2ccc(NC(=O)CCC(F)(F)F)cc2C1=O | inactive
50 | COc1ccc(C2=C(NC(=O)c3ccc(OC)cc3-c3cccc(OC)c3)C(=O)c3ccccc3C2=O)cc1 | active
51 | O=C(C[C@H]1C[C@@H]2c3cc(NS(=O)(=O)c4ccc(F)cc4)ccc3O[C@@H]2[C@H](CO)O1)NCc1ccccc1 | inactive
52 | Cc1noc(C)c1S(=O)(=O)Nc1ccc2c(c1)CC(=O)N([C@H](C)CO)C[C@H](C)[C@H](CN(C)S(=O)(=O)c1cn(C)cn1)O2 | inactive
53 | C[C@H]1CN([C@@H](C)CO)C(=O)Cc2cc(NC(=O)Nc3ccc(F)cc3)ccc2O[C@H]1CN(C)Cc1ccc(Oc2ccccc2)cc1 | active
54 | C[C@@H]1CN([C@@H](C)CO)C(=O)Cc2cc(NC(=O)CCC(F)(F)F)ccc2O[C@H]1CN(C)Cc1ccc(-c2ccccc2)cc1 | inactive
55 | COc1ccc(C(=O)c2ccccc2O)c(O)c1 | inactive
56 | C[C@H](CO)N1C[C@H](C)[C@H](CN(C)C(=O)Nc2ccc(-c3ccccc3)cc2)OCc2ccccc2-c2ccccc2C1=O | inactive
57 | Oc1cccc(O)c1 | inactive
58 | Cc1cc2nc3c(=O)[nH]c(=O)nc-3n(CC(O)C(O)C(O)COP(=O)([O-])O)c2cc1C.[Na+] (centres undefined) | active
59 | C[C@@H]1CN([C@@H](C)CO)C(=O)c2cc(C#Cc3cccc(F)c3)cnc2O[C@@H]1CN(C)Cc1ccccn1 | inactive
60 | CC(=O)OC[C@H]1O[C@@H](n2cc(C)c(=O)[nH]c2=O)C[C@@H]1OC(C)=O | inactive
61 | O=C1CN(S(=O)(=O)Cc2ccccc2)C[C@H]2[C@H](c3ccc(C#Cc4cccc(F)c4)cc3)[C@H](CO)N12 | active
62 | C[C@@H]1CCCCO[C@@H](CN(C)S(=O)(=O)c2ccccc2)[C@H](C)CN([C@@H](C)CO)C(=O)c2cc(NS(=O)(=O)c3ccc(Cl)cc3)ccc2O1 | inactive
63 | C[C@@H]1CN([C@@H](C)CO)C(=O)c2cc(NC(=O)c3ccccc3)ccc2O[C@@H](C)CCCCO[C@H]1CN(C)Cc1ccc(C(F)(F)F)cc1 | active
64 | C[C@@H]1CN([C@@H](C)CO)C(=O)c2cccc(NC(=O)c3cnccn3)c2O[C@H]1CN(C)S(=O)(=O)c1cccs1 | inactive
65 | C[C@@H]1CCCCO[C@@H](CN(C)Cc2ccc(Cl)c(Cl)c2)[C@H](C)CN([C@H](C)CO)C(=O)c2cc(NS(=O)(=O)c3cccs3)ccc2O1 | inactive
66 | C[C@@H]1CN([C@H](C)CO)C(=O)c2cc(NC(=O)Cc3ccccc3)ccc2O[C@@H](C)CCCCO[C@H]1CN(C)S(=O)(=O)c1ccc(F)cc1 | inactive
